This is part of a sample that, as a whole, favours compounds with a hit. Of some 79,000 tested, about 15% had one in any assay. A number with no mark means an inactive call. Calls of active or inactive are those of the source. No stated cut-off is given here; in the data, active means growth inhibition above about 70%; inactive means the rest.

Our source for the growth inhibition values is PubChem BioAssay (NCI).

Experiment [1] in a line: NCI Yeast Anticancer Drug Screen. Data for the rad50 strain (AID 155).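 Further: 0% = growth of vehicle-only cultures of the same strain.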 Conditions: S. cerevisiae rad50 strain growth inhibition; at 50.0 µM; active compounds read high. In outline:
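Genetically altered yeast (DNA repair pathway); compound treatment; growth inhibition vs vehicle ctrl.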

A short description of experiment [2]: NCI Yeast Anticancer Drug Screen. Data for the mec2-1 strain (AID 157). Conditions: S. cerevisiae mec2-1 strain, at 50.0 µM, active compounds read high. The method in brief: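 Cells of the genetically defined mec2-1 yeast strain are incubated with test compound. Inhibition of growth is calculated against vehicle-treated controls.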
Experiment [3] in a line: NCI Yeast Anticancer Drug Screen. Data for the sgs1 mgt1 strain (AID 161).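 Further: 0% = growth of cultures given vehicle only.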 Conditions: S. cerevisiae sgs1 mgt1 strain, at 50.0 µM, active compounds read high. The method in brief: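 Mutant yeast exposed to compound; growth scored against vehicle-only wells.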
Experiment [4] in a line: NCI Yeast Anticancer Drug Screen. Data for the cln2 rad14 strain (AID 165).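 Further: 0% = growth equal to vehicle treated cultures.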 Conditions: S. cerevisiae cln2 rad14 strain, at 50.0 µM, active compounds read high. The method in brief: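 The screen exposed genetically defined yeast (cln2 rad14) to test compounds and scored growth inhibition relative to vehicle-treated controls.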
The nature of experiment [5]: NCI Yeast Anticancer Drug Screen. Data for the bub3 strain (AID 167). Conditions: S. cerevisiae bub3 mutant strain, at 50.0 µM, active compounds read high. The method in brief:
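Yeast carrying a defined mutation is treated with each compound, and growth is compared with that of vehicle-exposed cells to give inhibition.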

Experiment [6] is described as follows: NCI Yeast Anticancer Drug Screen. Data for the mlh1 rad18 strain (AID 175). The note with it: S. cerevisiae mlh1 rad18 strain growth inhibition; at 50.0 µM; active compounds read high. The method in brief: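 Compound-treated yeast growth, normalised to vehicle controls. Strain bears defined DNA repair mutations.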

Turning to `Cc1ccc(N(CN2C(=O)CCC2=O)CS(=O)(=O)c2ccc(Cl)cc2)cc1`, the growth inhibition in experiment [1] is 10.4%; in experiment [2], 3.5%; in experiment [3], -0.45%; in experiment [4] it was 14.7%; in experiment [5], -3.4%; in experiment [6], -19.6%.
For the molecule `COc1ccc(C2=NN(C(C)=O)C(c3cc(OC)c(OC)cc3N)S2)cc1OC` (stereo unspecified) (tested in a mixture with another compound), the growth inhibition was 16.2% in experiment [1]; 17.1% in experiment [2]; 32.1% in experiment [3]; 19.6% in experiment [4]; 12.9% in experiment [5]; 30.1% in experiment [6].
With `O=C1CSC(c2cccc(Cl)c2)N1c1ccc(-n2c(-c3ccccc3)nc3ccccc3c2=O)cc1` (stereo unspecified), the growth inhibition in experiment [1] is -4.3%; in experiment [2], 9.65%; in experiment [3], 8.9%; in experiment [4] it was -15.9%; in experiment [5] it was 9.2%; in experiment [6] it was -6.8%.
For `O=[N+]([O-])c1ccc(-n2cccc2)cc1`, the growth inhibition was -0.55% in experiment [1]; 20% in experiment [2]; -0.55% in experiment [3]; 44.4% in experiment [4]; -0.75% in experiment [5]; -7.2% in experiment [6].
As for `Cc1ccc2c(c1)C(C)(C)C(C)C2(C)C` (stereo unspecified), the growth inhibition was -3.05% in experiment [1]; -8.2% in experiment [2]; -13.8% in experiment [3]; -19.9% in experiment [4]; 9.25% in experiment [5]; 21.3% in experiment [6].
For `c1ccc(CN(CCNc2ccccc2)c2ccccc2)cc1`, the growth inhibition in experiment [1] is 13.2%; in experiment [2], 48.4%; in experiment [3] it was 46.2%; in experiment [4] it was 5.1%; in experiment [5] it was 50.6%; in experiment [6], 3.7%.
On to `CCCCC(=O)Nc1ccc(Cl)cc1`, for which the growth inhibition was 18.2% in experiment [1]; 7.8% in experiment [2]; 6.5% in experiment [3]; 8.2% in experiment [4]; -19.9% in experiment [5]; 11.7% in experiment [6].
On to `O=CNc1ccc(Br)cc1`, for which the growth inhibition in experiment [1] was -8.3%; in experiment [2] it was -0.9%; in experiment [3], 11.4%; in experiment [4] it was 0.7%; in experiment [5], -1.15%; in experiment [6], 9.95%.
With `O=[N+]([O-])c1cccc(NC(c2ccccc2)S(=O)(=O)O)c1` (stereo unspecified), the growth inhibition in experiment [1] is -5.15%; in experiment [2], -18.6%; in experiment [3], 9.65%; in experiment [4], 18.9%; in experiment [5] it was 8.75%; in experiment [6], 5.15%.
As to `Nc1[nH]c(=O)ncc1[N+](=O)[O-]`, the growth inhibition in experiment [1] was 2.5%; in experiment [2], -4.1%; in experiment [3], 5.9%; in experiment [4], -25.4%; in experiment [5] it was -16.2%; in experiment [6], -0.65%.
In the case of `CCOC(=O)c1cnc2[nH]ccn2c1=O`, the growth inhibition in experiment [1] is -26.9%; in experiment [2], -43.3%; in experiment [3] it was -4.45%; in experiment [4], 10.3%; in experiment [5], -6.55%; in experiment [6], -8.75%.
In the case of `CCOCCOCCOc1c(Cl)cc(Cl)cc1Cl`, the growth inhibition was -6.65% in experiment [1]; 1.9% in experiment [2]; -7.35% in experiment [3]; -46% in experiment [4]; 30.2% in experiment [5]; -21.6% in experiment [6].
Turning to `C=C(C)C(=O)O[C@H]1CC2=C[C@@H](C[C@@]3(C)O[C@@H]3[C@H]3OC(=O)C(=C)[C@@H]31)OC2=O`, the growth inhibition in experiment [1] was -8.35%; in experiment [2], 10.1%; in experiment [3] it was 22.2%; in experiment [4] it was 6.4%; in experiment [5], -10%; in experiment [6], -5.15%.
Regarding `CC1C(=O)C2C1CS2(=O)=O` (stereo unspecified), the growth inhibition in experiment [1] is -0.9%; in experiment [2], 0.65%; in experiment [3], 5%; in experiment [4], -59.1%; in experiment [5], 13%; in experiment [6], -5.45%.
Take `OC(C1CCCCC1)(C1CCC2(CCCCC2)CC1)C1CCCC2CCCCC21` (stereo unspecified): the growth inhibition in experiment [1] is 29.9%; in experiment [2] it was 5%; in experiment [3], 30.9%; in experiment [4], 21.5%; in experiment [5], 1.35%; in experiment [6] it was 20.1%.
In the case of `COc1ccc2c(c1)C(=O)C1CC(=O)CCC21` (stereo unspecified), the growth inhibition in experiment [1] was -6.45%; in experiment [2], -10.4%; in experiment [3] it was -8.9%; in experiment [4], -21.8%; in experiment [5], -30.6%; in experiment [6], -8.9%.
As to `Cc1[nH]c2ccccc2c1C1Cc2ccccc2N1C(=O)/C=C/C=C/c1ccccc1` (stereo unspecified), the growth inhibition was 10.4% in experiment [1]; 24.7% in experiment [2]; -39.4% in experiment [3]; 38.5% in experiment [4]; 2.2% in experiment [5]; 15.2% in experiment [6].
As for `Cc1ccccc1N=Cc1ccc(N(CCC#N)S(=O)(=O)c2ccccc2)cc1`, the growth inhibition in experiment [1] was 11.7%; in experiment [2], -8.3%; in experiment [3], 19.9%; in experiment [4], 18.7%; in experiment [5], 0.95%; in experiment [6] it was 15%.
For the molecule `Cn1c(=O)c2ccccc2[n+]2c(-c3cccc([N+](=O)[O-])c3)csc12`, the growth inhibition is -3.9% in experiment [1]; -15.3% in experiment [2]; 41.5% in experiment [3]; 25.6% in experiment [4]; -8.85% in experiment [5]; -9% in experiment [6].
For `COc1ccccc1CNCc1nc2ccccc2[nH]1`, the growth inhibition is 4.8% in experiment [1]; 2.6% in experiment [2]; 6.9% in experiment [3]; 13.2% in experiment [4]; 0.55% in experiment [5]; 36.6% in experiment [6].
For the molecule `CN(C)S(=O)(=O)C(c1ccccc1)C(O)(c1ccccc1)c1ccc(Cl)cc1` (stereo unspecified), the growth inhibition was 72.1% (active) in experiment [1]; 45.5% in experiment [2]; 54.1% in experiment [3]; 22.9% in experiment [4]; 16.8% in experiment [5]; 57% in experiment [6].
